DT40 TDP1 no CPT: qHTS for Inhibitors of human tyrosyl-DNA phosphodiesterase 1 (TDP1): qHTS in cells in absence of CPT; Potency, µM (doses to about 46.2 µM), actives largely listed as inhibitors; hit rate 15% among 420,000; DT40 Tdp1-/- hTDP1 cells, no CPT, ATP luminescence, 48 h; note: nearly all actives have a fitted effect of over 55% in size
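Growth of hTDP1-complemented DT40 Tdp1-knockout cells is measured by ATP luminescence after at least 48 hr compound exposure at 37 °C, with DMSO substituting for the 20 nM CPT used in the parallel screen.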
D3 antag: antagonists of human D3 dopamine receptor; max response, negative = inhibition, %; P35462; hit rate 2.5% among 360,000; D3R cells, DiscoveRx beta-arrestin luminescence, antagonist mode; stronger effect = lower value; in the data active = max response below about -50%; inconclusive = no clear call, values can overlap the other calls
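Cells expressing the human receptor were seeded at 1500 cells/well, incubated overnight at 37 degrees C in 5% CO2, then exposed to library compounds with dopamine controls for 90 minutes at 37 degrees C before luminescent detection.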
TDP1 cell CPT: DT40-hTDP1 cell growth loss with CPT. chicken DT40 Tdp1-/-;hTDP1 cells + 20 nM CPT, ATP luminescence, 48 h. Potency, µM (highest dose often 46.2 µM), actives largely listed as inhibitors. hit rate 12% among 420,000. AID 686979; note: nearly all actives have a fitted effect of over 55% in size
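Cell growth measured by CellTiter-Glo luminescence after a minimum 48 h, 37 C compound exposure with 20 nM CPT in Tdp1-knockout DT40 cells stably expressing hTDP1, seeded 400/well; qHTS titration format.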
D3 ag: D3 dopamine receptor (human) agonism | max activation, % | P35462 | hit rate 0.58% among 410,000 | D3R DiscoveRx beta-arrestin cells, luminescence, 90 min | AID 652048; in the data active = max activation above about 30%
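Agonist mode: compounds and dopamine controls were applied to plated cells for 90 min at 37 degrees C after an overnight attachment at 1500 cells/well. Luminescent read-out followed 30 - 60 minutes at room temperature with DiscoveRx detection reagent.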
IL-1B inflam inh: inhibitors of inflammasome signaling (IL-1 beta secretion). THP-1 LPS/ATP IL-1B secretion, AlphaLISA, 16 h; stronger effect = lower value. activity change, % at 57.5 µM. hit rate 4.7% among 360,000. AID 743279; in the data active = activity change below about -50%; inconclusive = mostly about -30% to -49%
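THP-1 cells pretreated 1 hr with compounds (up to 57.5 uM final), then stimulated with LPS (250 ng/mL final) plus ATP (1.25 mM final); secreted IL-1B measured by AlphaLISA after 16 hr, decreased signal indicating inhibition.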
ClpP mod: qHTS Assay for Activators of ClpP. purified B. subtilis ClpP, FRET peptide cleavage, 20 min. hit rate 1.9% among 340,000. ATP-dependent Clp protease proteolytic subunit (Bacillus subtilis (strain 168)), P80244. Potency, µM (doses to about 57.5 µM). AID 651965, 2013; active = well fitted falling curve with a large enough effect; inconclusive = small, poorly fitted or top-dose-only effect; inactive = no such curve, though single readings can be large or run the other way; note: the source files actives as falling curves though it sought activators and does not explain the sign; nearly all actives have a fitted effect of over 65% in size
Target sequence (P80244 whole entry, looked up): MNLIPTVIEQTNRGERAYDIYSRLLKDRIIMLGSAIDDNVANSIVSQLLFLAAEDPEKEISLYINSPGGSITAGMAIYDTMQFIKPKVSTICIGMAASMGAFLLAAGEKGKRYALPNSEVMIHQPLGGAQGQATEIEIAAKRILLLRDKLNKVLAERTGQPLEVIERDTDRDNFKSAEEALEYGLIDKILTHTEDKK
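ClpP 10 microg/mL final, pH 8 Tris/KCl buffer with BSA, glycerol, Tween-20; compound pinned in; FRET-FV substrate; RT 20 min; Ex320/Em430; ΔFRET vs ADEP 5.8 microM, DMSO, no enzyme.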
A number is an active result; i = inactive; ? = inconclusive; nt = no result given; [ ] = remark or other dose. A selection: hits, their analogues and other compounds. The true share with any hit is near 21%. Unless noted, calls come from the whole dose curve; as a rule, active = well fitted inhibition curve with a large enough effect; inconclusive = small, poorly fitted or top-dose-only effect; inactive = flat fitted curve, though single readings scatter.

SMILES	DT40 TDP1 no CPT	D3 antag	TDP1 cell CPT	D3 ag	IL-1B inflam inh	ClpP mod
Cn1c(=O)[nH]c(=O)c2c1nc(SCC(=O)O)n2Cc1ccccc1	i	i	i	i	i	i
CC1(C)CC[C@]2(C(=O)O)CC[C@]3(C)C(=CCC4[C@@]5(C)CC[C@H](O)C(C)(C)[C@@H]5CC[C@]43C)C2C1 (stereo partly drawn)	i	nt	i	nt	nt	nt
O=C(COC(=O)c1ccc(-c2ccc([N+](=O)[O-])cc2)o1)NC(=O)NC1CCCCC1	?	i	?	i	i	i
CC(C)CC(=O)NC(=S)Nc1nc(-c2cccc3ccccc23)cs1	21µM	-73	i	i	i	i
CCOc1ccc(CCNC(=O)C2CCCN(c3ncnc4c3nc3n4CCCCC3)C2)cc1 (stereo not drawn)	23µM	i	?	i	i	nt
CCC(=O)c1ccc(OCC(=O)OC(C)C(=O)NCc2ccc3c(c2)OCO3)cc1 (stereo not drawn)	i	i	i	i	i	i
NS(=O)(=O)c1ccc(CCNc2ccccc2[N+](=O)[O-])cc1	i	i	i	i	?	nt
Cc1cc(Br)ccc1OCCCCNCCO	20.6µM	-60.4	23.1µM	i	i	i
COCCNC(=O)c1c[nH]c2ccc(S(=O)(=O)N3CCc4ccccc43)cc2c1=O	6.51µM	i	14.6µM	i	?	nt
COC(=O)[C@H]1C2CC3c4[nH]c5ccccc5c4CCN3CC2CC[C@@H]1O (stereo partly drawn)	i	nt	i	nt	nt	nt
Cc1cccc(-c2nn3c(=O)cc(CN4CCN(S(=O)(=O)c5ccc(Cl)cc5)CC4)nc3s2)c1	16.4µM	nt	i	i	nt	i
Cc1ccccc1C1c2[nH]c3ccccc3c2C[C@H]2C(=O)N(c3ccccc3C(=O)NCCCN3CCOCC3)C(=O)N12 (stereo partly drawn)	16.4µM	i	23.1µM	i	i	i
COc1ccc(-c2csc3ncnc(NCCCO)c23)cc1	8.2µM	i	?	i	?	nt
COCCNC(=O)CSc1nc(-c2ccc(F)cc2)[nH]c1-c1ccc(Cl)cc1	26µM	nt	?	i	nt	i
CCOC(=O)C1(Cc2ccccc2C(F)(F)F)CCN(CCCn2cccn2)CC1	?	i	?	i	?	nt
O=C1Nc2ccccc2-c2nnnn2C1N1CCCC1 (stereo not drawn)	i	i	i	i	i	i
O=[N+]([O-])c1cccc(CN2CCN(Cc3ccco3)CC2)c1	i	-75.4	i	i	i	i
COC(=O)N/N=C/c1cn(Cc2ccc(F)cc2)c2ccccc12	?	i	i	i	i	i
CC(C)Cn1cc(NC(=O)N2CCN(c3cccc(C(F)(F)F)c3)CC2)c2ccccc2c1=O	16µM	nt	15µM	i	nt	i
CN(C)c1cccc(C(=O)OCc2cc(=O)oc3cc(O)ccc23)c1	?	i	?	i	i	i
Cn1c(SCC(=O)c2ccccc2)nnc1C1COc2ccccc2O1 (stereo not drawn)	?	i	i	i	i	nt
Cc1cccc(CN2C(=O)c3ccccc3Sc3ccc(C(=O)NCCN4CCOCC4)cc32)c1	?	i	i	i	-68	?
Cc1nn2c(NC(C)C)c3c(nc2c1-c1ccccc1)CCC3	?	i	?	i	?	i
CN(C)C(=O)CCC(=O)N1CCCC(N2CCN(c3cccc(C(F)(F)F)c3)CC2)C1 (stereo not drawn)	i	i	i	i	i	nt
COc1ccc(CNC(=O)c2[nH]c(C(F)(F)F)nc2-c2ccccc2)cc1	?	i	i	i	i	i
Cc1ccc2c(c1)C1CC(C)(O2)N(c2cccc(C(=O)N3CCN(c4ccccn4)CC3)c2)C(=O)N1 (stereo not drawn)	?	i	?	i	?	i
COc1ccc2c(c1)C(=O)N1[C@H]3c4cc(Br)ccc4OC[C@@H]3[C@H](c3ccccc3)[C@]1(C)C(=O)N2	?	i	?	i	i	i
CCN(Cc1ccccc1)S(=O)(=O)c1cc(C(=O)NC(C)C2CC3CCC2C3)ccc1OC (stereo not drawn)	15µM	i	16µM	i	i	i
COc1ccc(-c2c(N)nnc3c2[nH]c2ccccc23)cc1OC	21µM	i	?	i	-64	?

Assay outcomes as filed in PubChem.
